PrP 5UTR inh = inhibition of PrP 5' UTR reporter expression; cell-based PrP 5' UTR mRNA reporter, plate reader; inhibition, % (no concentration beside the values); 340,000 tested, 0.35% active; AID 488862; in the data active = inhibition above about 52%; also: 0 = median of the neutral control wells
DUSP3 inh = DUSP3 (human) phosphatase inhibition. P51452. recombinant VHR phosphatase, pNPP absorbance. inhibition, % at 13.3 µM. 290,000 tested, 0.52% active; in the data active = inhibition above about 50%
Target sequence (P51452 whole entry, looked up): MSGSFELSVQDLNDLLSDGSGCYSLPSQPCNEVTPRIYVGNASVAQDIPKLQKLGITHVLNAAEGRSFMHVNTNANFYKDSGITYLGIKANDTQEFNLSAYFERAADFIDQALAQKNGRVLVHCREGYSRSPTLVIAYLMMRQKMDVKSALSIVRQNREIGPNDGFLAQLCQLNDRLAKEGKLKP
MazF activator = MazEF (E. coli) toxin RNase activation; AID 504720; 350,000 tested, 0.32% active; FAM/BHQ RNA-DNA oligo cleavage fluorescence, 5 h; activation, % at 20 µM; in the data active = activation above about 50%
Target sequence (P0AE70 whole entry, looked up): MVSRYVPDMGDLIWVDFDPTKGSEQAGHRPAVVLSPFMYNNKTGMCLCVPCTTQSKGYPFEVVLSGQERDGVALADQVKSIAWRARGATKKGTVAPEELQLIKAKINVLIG
Mtb hypoxia rep = Mtb hypoxia fluorescent reporter inhibition | M. tuberculosis hypoxia-regulated fluorescent reporter, fluorescence | fluorescence inhibition, % (no concentration beside the values) | 300,000 tested, 0.1% active; in the data active = fluorescence inhibition mostly above about 23%, no sharp cut-off; inactive = mostly below about 17%
PrPC TRFRET = inhibitors of human cell surface prion protein PrPC | P04156 | TR-FRET read-out | inhibition, % at 13.8 µM | 370,000 tested, 0.43% active | AID 720596; in the data active = inhibition above about 24%; also: 0% = median of the test wells and 100% = reference compound wells
SARS 3CLpro inh = SARS-CoV 3CLpro protease inhibition; recombinant SARS-CoV 3CLpro, quenched FRET peptide cleavage; 290,000 tested, 0.14% active; P0C6X7; inhibition, % at 6 µM; in the data active = inhibition above about 12%
An asterisk follows results filed as active; . = no result shown. Rows were chosen to be rich in hits. Some 1.5% of all compounds tested hit in one or more screens of this group.

SMILES | PrP 5UTR inh | DUSP3 inh | MazF activator | Mtb hypoxia rep | PrPC TRFRET | SARS 3CLpro inh
O=C(CSCc1cccc(CSCC(=O)Nc2ccccc2)n1)Nc1ccccc1 | -3.5 | 16.6 | 6.3 | 9.8 | -0.3 | -7.5
O=C(O)/C=C\C(=O)Nc1ccc(N2CCN(c3cccc(Cl)c3)CC2)cc1 | -10.3 | 57.4* | 12.1 | -9.2 | -0.4 | -1.2
COc1ccc(CCNC(=O)c2c(O)c3ccccc3[nH]c2=O)cc1 | -13.5 | 58.2* | -5.5 | 12.9 | 1.8 | -7.9
O=C1c2cccc(O)c2C(=O)c2c(O)cc(CO)cc21 | . | . | -69.1 | . | . | .
CN(C)c1nc2sc3c(c2c(=O)n1C)CC(C)(C)OC3 | -7.3 | 59.6* | -0.3 | 12.9 | -1.5 | 0.8
Brc1ccc(-n2cnc(-c3ccccc3)c2)cc1 | -67.4 | 57.3* | 5.4 | 8.6 | -3.4 | -2.6
N=c1n(CC(=O)c2ccc([N+](=O)[O-])cc2)c2ccccc2n1Cc1ccccc1 | -16.9 | -8.2 | 328.6* | 3.3 | -1.5 | -0.1
O=C(NC1CCCCC1)C1CCCN1S(=O)(=O)c1ccc(Cl)cc1 (stereo unspecified) | -20.8 | 53.3* | 4.1 | 13.1 | -2.9 | -5.5
COc1ccc(NC(=O)CON=CC(=O)Nc2ccc(C)cc2)c(OC)c1 | -15.4 | . | 5.7 | 25.8* | -1.6 | .
Oc1ccccc1/C=N/Nc1nccnc1Cl | 27.1 | -0.5 | 0.3 | . | 4.7 | 1.9
O=C(Cn1c(=O)oc2ccccc21)Nc1ccc(F)c(F)c1 | -12.6 | 56.9* | 2.2 | 13.5 | -0.9 | -1.4
COc1ccc(C(=O)NNC(=O)CSc2ccccc2)cc1 | -16.2 | 17.4 | 9.8 | 9.6 | 4.1 | 3.0
CCC(NC(=O)NC1=NCCS1)(C(F)(F)F)C(F)(F)F | -11.2 | 57.4* | 5.1 | 12.1 | -1.8 | 0.6
COc1cc(/C=C(/C#N)c2nc(-c3cc4ccccc4oc3=O)cs2)cc([N+](=O)[O-])c1O | . | 100.7* | . | . | 5.3 | 2.6
Nc1nc2nc(-c3ccc(OCc4ccccc4)cc3)cc(C(F)(F)F)n2n1 | -14.0 | 24.4 | 58.0* | 3.2 | -2.2 | 4.8
CCCCCCCCN1C(=O)[C@@H](CC(=O)N2CCOCC2)C[C@@]2(C(=O)OC)C1=C[C@H](C(C)C)O[C@@H]2C1CC1 | . | . | . | . | 22.1 | .
Cc1ccc2[nH]cc(CCNC(=O)c3cccs3)c2c1 | 0.8 | 52.0* | 2.9 | 1.6 | 6.2 | 2.0
CC1C/C(=C/c2ccncc2)C(=O)/C(=C/c2ccncc2)C1 (stereo unspecified) | 17.4 | 8.2 | -0.1 | . | 7.2 | -1.9
CC(/C=C/c1ccccc1)=NNC(=O)c1cccc(Br)c1 | . | . | . | 2.3 | . | .
CC(C)c1ccc(C=c2sc3nc(-c4ccncc4)nn3c2=O)cc1 | . | . | . | 2.0 | . | .
O=c1oc(/C=C/c2ccccc2)nc2sc3c(c12)CCC3 | -64.4 | 31.3 | 323.6* | . | -1.6 | 2.1
CCn1c2ccc(Cl)cc2c2nc3ccccc3nc21 | . | 17.4 | -9.1 | 5.9 | 1.0 | -9.4
S=C(Nc1cccc(Cl)c1)Nc1cccc2cnccc12 | -9.1 | 50.8* | 4.5 | -2.8 | . | 1.3
O=C(Cn1c(=O)oc2ccccc21)Nc1ccc(Cl)cc1 | -11.5 | 30.0 | 8.3 | 8.1 | 7.1 | -4.0
COc1cccc(/C=N/Nc2ncnc(N)c2[N+](=O)[O-])c1OC | 10.7 | -14.7 | 5.4 | . | . | -5.6
O=C1C(=Cc2cccn2-c2ccccc2)C(=O)c2ccccc21 | -30.7 | 21.2 | 241.8* | 3.1 | 0.9 | -2.7
COC(=O)C1=C(C(=O)OC)SC2(S1)C(C(=O)OC)=C(C(=O)OC)SC1=C2c2cc(C)cc(C)c2NC1(C)C | -13.8 | -10.5 | -9.3 | . | -5.8 | 8.5
Oc1ccc(Cl)cc1/C=C/c1ccc2cccc(O)c2n1 | -19.0 | 33.4 | 60.2* | -2.0 | -23.2 | 2.3
Cc1ccc(/C=C/C(=O)N2CCN(Cc3ccccc3)CC2)o1 | -29.2 | -7.0 | 8.5 | 58.9* | 4.7 | 0.9
Cc1c(C(=O)N2CCCC2)oc2c1-c1nn(CC(=O)NCCCN3CCCCC3C)cc1CC2 (stereo unspecified) | -1.3 | 55.6* | -0.8 | -0.2 | -2.6 | -6.3
